# About 410 targets per protein were measured; listed, in parts, are those with the strongest signals and a random draw of the rest.
# B1: PX15618A-bth-503-24-503 (Bacteroides thetaiotaomicron) (protein)
# chain: NKSEDKLSGDDFWAQGNETNAEAFLLSIYNSFRNATMSQRPFLTYSGDMRCAPITAYSTGDKYVAYLANNDMGELRNTYPDDARGGLIMQWDVFYTAIQDANILLAEIDKVPGMDELKRSRFKAEAIFMRSLSYFFIVRAFGDVPYYTNAYNEAPLPRTNMVIVLQNCLADLQPLLDDDPGAEVLPWSYSSYSSKGIRASRGSVIALMMHINLWLVQFDAQNKEQYYRNVVSLGEELERNNGAYSLLDINRSSVIFAGGSDEGLFEIAQNINFNEIFMMNAKFSDNVSYSCLNKSMPLFCYSGDYLMTLFPMYEDDARKELWFDEKIYSTSVSSSAPKEIKKFWNIDTYGNGTITSNSGNQIVFRYAGALLLYAEALAALGTNDTKACELLNRVRNRAHASEINTSGSELMDAIFWERCRELIGEGHYYYDLVRTGKVYNRNYCMNPMTRTNFNVGAWTWPIHRNALKNNTQIGLNLFWE
# Tests used:
# Assay in all cases: glycan array binding signal (z-score within array); higher = stronger binding
# Conditions in all cases: glycan notation: IUPAC condensed, linker removed
# [1] = target: Fuc(a1-2)Gal(b1-4)GlcNAc(b1-2)Man
# Method in brief: (§1)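 The Consortium for Functional Glycomics database supplied 3228 glycan arrays, of which those lacking an available protein sequence were dropped. The binding signal, a within-array Z-score, was averaged across arrays of the same protein sequence and across linkers. Negative scores can be read as non-binding.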
# [2] = target: Fuc(a1-2)Gal(b1-4)GlcNAc(b1-2)Man(a1-3)[Fuc(a1-2)Gal(b1-4)GlcNAc(b1-2)Man(a1-6)]Man(b1-4)GlcNAc(b1-4)GlcNAc
# Method in brief: as §1
# [3] = target: Fuc(a1-2)Gal(b1-4)[Fuc(a1-3)]GlcNAc(b1-2)Man(a1-3)[Fuc(a1-2)Gal(b1-4)[Fuc(a1-3)]GlcNAc(b1-2)Man(a1-6)]Man(b1-4)GlcNAc(b1-4)[Fuc(a1-6)]GlcNAc
# Method in brief: as §1
# Fuc(a1-2)Gal6S(b1-4)Glc = target: Fuc(a1-2)Gal6S(b1-4)Glc
# Method in brief: as §1
# [4] = target: Fuc(a1-2)[Gal(a1-3)]Gal(b1-3)GlcNAc(b1-2)Man(a1-3)[Fuc(a1-2)[Gal(a1-3)]Gal(b1-3)GlcNAc(b1-2)Man(a1-6)]Man(b1-4)GlcNAc(b1-4)GlcNAc
# Method in brief: as §1
# [5] = target: Fuc(a1-2)[GalNAc(a1-3)]Gal(b1-3)GlcNAc
# Method in brief: as §1
# [6] = target: Fuc(a1-2)[GalNAc(a1-3)]Gal(b1-4)Glc
# Method in brief: as §1
# [7] = target: Fuc(a1-3)[Gal(b1-4)]GlcNAc(b1-2)Man(a1-3)[Fuc(a1-3)[Gal(b1-4)]GlcNAc(b1-2)Man(a1-6)]Man(b1-4)GlcNAc(b1-4)GlcNAc
# Method in brief: as §1
# [8] = target: Gal(a1-3)Gal(b1-3)[Fuc(a1-4)]GlcNAc(b1-2)Man(a1-3)[Gal(a1-3)Gal(b1-3)[Fuc(a1-4)]GlcNAc(b1-2)Man(a1-6)]Man(b1-4)GlcNAc(b1-4)GlcNAc
# Method in brief: as §1
# [9] = target: Gal(a1-3)[Gal(a1-4)]Gal(b1-4)GlcNAc
# Method in brief: as §1
# [10] = target: Gal(b1-3)GlcNAc(b1-2)[Gal(b1-3)GlcNAc(b1-6)]Man(a1-6)[Gal(b1-3)GlcNAc(b1-2)Man(a1-3)]Man(b1-4)GlcNAc(b1-4)GlcNAc
# Method in brief: as §1
# [11] = target: Gal(b1-3)GlcNAc(b1-6)GalNAc
# Method in brief: as §1
# [12] = target: Gal(b1-3)[Fuc(a1-4)]GlcNAc
# Method in brief: as §1
# Gal(b1-4)GlcNAc(b1-2)Man = target: Gal(b1-4)GlcNAc(b1-2)Man
# Method in brief: as §1
# [13] = target: Gal(b1-4)GlcNAc(b1-2)Man(a1-3)[Gal(b1-4)GlcNAc(b1-2)Man(a1-6)]Man(b1-4)GlcNAc(b1-4)[Fuc(a1-6)]GlcNAc
# Method in brief: as §1
# [14] = target: Gal(b1-4)GlcNAc(b1-2)Man(a1-6)[Man(a1-3)]Man(b1-4)GlcNAc(b1-4)GlcNAc
# Method in brief: as §1
# [15] = target: Gal(b1-4)GlcNAc(b1-3)Gal(b1-4)GlcNAc(b1-3)Gal(b1-4)GlcNAc(b1-3)Gal(b1-4)GlcNAc(b1-3)Gal(b1-4)GlcNAc(b1-2)Man(a1-3)[Gal(b1-4)GlcNAc(b1-3)Gal(b1-4)GlcNAc(b1-3)Gal(b1-4)GlcNAc(b1-3)Gal(b1-4)GlcNAc(b1-3)Gal(b1-4)GlcNAc(b1-2)Man(a1-6)]Man(b1-4)GlcNAc(b1-4)GlcNAc
# Method in brief: as §1
# [16] = target: Gal(b1-4)GlcNAc(b1-3)Gal(b1-4)GlcNAc(b1-3)Gal(b1-4)GlcNAc(b1-3)Gal(b1-4)GlcNAc(b1-3)Gal(b1-4)GlcNAc(b1-3)Gal(b1-4)GlcNAc(b1-2)Man(a1-3)[Gal(b1-4)GlcNAc(b1-3)Gal(b1-4)GlcNAc(b1-3)Gal(b1-4)GlcNAc(b1-3)Gal(b1-4)GlcNAc(b1-3)Gal(b1-4)GlcNAc(b1-3)Gal(b1-4)GlcNAc(b1-2)Man(a1-6)]Man(b1-4)GlcNAc(b1-4)GlcNAc
# Method in brief: as §1
# [17] = target: Gal(b1-4)GlcNAc(b1-3)Gal(b1-4)GlcNAc(b1-3)GalNAc
# Method in brief: as §1
# Gal3S6S(b1-4)GlcNAc = target: Gal3S6S(b1-4)GlcNAc
# Method in brief: as §1
# [18] = target: GalNAc3S(b1-4)[Fuc(a1-3)]GlcNAc
# Method in brief: as §1
# [19] = target: GlcA3S(b1-3)Gal(b1-4)GlcNAc(b1-2)Man
# Method in brief: as §1
# [20] = target: GlcNAc(a1-4)Gal(b1-4)GlcNAc(b1-3)Gal(b1-4)GlcNAc(b1-3)Gal(b1-4)GlcNAc
# Method in brief: as §1
# [21] = target: GlcNAc(b1-2)Man(a1-3)[GlcNAc(b1-4)][GlcNAc(b1-2)Man(a1-6)]Man(b1-4)GlcNAc(b1-4)GlcNAc
# Method in brief: as §1
# [22] = target: GlcNAc(b1-2)[GlcNAc(b1-4)]Man(a1-3)[GlcNAc(b1-2)Man(a1-6)]Man(b1-4)GlcNAc(b1-4)GlcNAc
# Method in brief: as §1
# GlcNAc(b1-3)Gal(b1-4)Glc = target: GlcNAc(b1-3)Gal(b1-4)Glc
# Method in brief: as §1
# [23] = target: GlcNAc(b1-3)Gal(b1-4)GlcNAc(b1-3)Gal(b1-4)GlcNAc
# Method in brief: as §1
# [24] = target: GlcNAc(b1-3)Gal(b1-4)GlcNAc(b1-3)Gal(b1-4)GlcNAc(b1-3)Gal(b1-4)GlcNAc(b1-2)Man(a1-3)[GlcNAc(b1-3)Gal(b1-4)GlcNAc(b1-3)Gal(b1-4)GlcNAc(b1-3)Gal(b1-4)GlcNAc(b1-2)Man(a1-6)]Man(b1-4)GlcNAc(b1-4)[Fuc(a1-6)]GlcNAc
# Method in brief: as §1
# [25] = target: GlcNAc(b1-3)Gal(b1-4)GlcNAc(b1-3)GalNAc
# Method in brief: as §1
# Kdn(a2-6)Gal(b1-4)GlcNAc = target: Kdn(a2-6)Gal(b1-4)GlcNAc
# Method in brief: as §1
# [26] = target: Man(a1-2)Man(a1-3)[Man(a1-2)Man(a1-6)]Man
# Method in brief: as §1
# [27] = target: Man(a1-3)[Man(a1-6)]Man(a1-6)[Man(a1-3)]Man(b1-4)GlcNAc(b1-4)GlcNAc
# Method in brief: as §1
# MurNAc(b1-4)GlcNAc = target: MurNAc(b1-4)GlcNAc
# Method in brief: as §1
# [28] = target: Neu5Ac(a2-3)Gal(b1-3)GalNAc
# Method in brief: as §1
# [29] = target: Neu5Ac(a2-3)Gal(b1-3)]Neu5Ac(a2-3)Gal(b1-4)]GlcNAc
# Method in brief: as §1
# [30] = target: Neu5Ac(a2-3)Gal(b1-4)GlcNAc(b1-2)[Neu5Ac(a2-3)Gal(b1-4)GlcNAc(b1-4)]Man(a1-3)[GlcNAc(b1-4)][Neu5Ac(a2-3)Gal(b1-4)GlcNAc(b1-4)Man(a1-6)]Man(b1-4)GlcNAc(b1-4)GlcNAc
# Method in brief: as §1
# [31] = target: Neu5Ac(a2-3)Gal(b1-4)GlcNAc(b1-3)Gal(b1-4)GlcNAc(b1-3)GalNAc
# Method in brief: as §1
# [32] = target: Neu5Ac(a2-3)[GalNAc(b1-4)]Gal(b1-4)Glc
# Method in brief: as §1
# [33] = target: Neu5Ac(a2-6)Gal(b1-4)GlcNAc(b1-2)Man(a1-3)[Neu5Ac(a2-6)Gal(b1-4)GlcNAc(b1-2)Man(a1-6)]Man(b1-4)GlcNAc(b1-4)GlcNAc
# Method in brief: as §1
# [34] = target: Neu5Ac(a2-8)Neu5Gc(a2-3)Gal(b1-4)GlcNAc
# Method in brief: as §1
# Neu5Gc(a2-3)Gal(b1-4)Glc = target: Neu5Gc(a2-3)Gal(b1-4)Glc
# Method in brief: as §1
# [35] = target: Neu5Gc(a2-6)Gal(b1-4)GlcNAc
# Method in brief: as §1
binder,measurement,setting,value
B1,glycan array binding signal (z-score),[1],-0.103
same,glycan array binding signal (z-score),[2],2.2
same,glycan array binding signal (z-score),[3],0.352
same,glycan array binding signal (z-score),Fuc(a1-2)Gal6S(b1-4)Glc,2.77
same,glycan array binding signal (z-score),[4],-0.62
same,glycan array binding signal (z-score),[5],-0.665
same,glycan array binding signal (z-score),[6],-0.32
same,glycan array binding signal (z-score),[7],-0.28
same,glycan array binding signal (z-score),[8],6.49
same,glycan array binding signal (z-score),[9],3.72
same,glycan array binding signal (z-score),[10],2.47
same,glycan array binding signal (z-score),[11],2.58
same,glycan array binding signal (z-score),[12],-0.361
same,glycan array binding signal (z-score),Gal(b1-4)GlcNAc(b1-2)Man,-0.307
same,glycan array binding signal (z-score),[13],0.092
same,glycan array binding signal (z-score),[14],12.1
same,glycan array binding signal (z-score),[15],2.83
same,glycan array binding signal (z-score),[16],2.95
same,glycan array binding signal (z-score),[17],-0.08
same,glycan array binding signal (z-score),Gal3S6S(b1-4)GlcNAc,3.43
same,glycan array binding signal (z-score),[18],-0.361
same,glycan array binding signal (z-score),[19],-0.619
same,glycan array binding signal (z-score),[20],-0.188
same,glycan array binding signal (z-score),[21],-0.381
same,glycan array binding signal (z-score),[22],-0.803
same,glycan array binding signal (z-score),GlcNAc(b1-3)Gal(b1-4)Glc,-0.199
same,glycan array binding signal (z-score),[23],-0.161
same,glycan array binding signal (z-score),[24],0.037
same,glycan array binding signal (z-score),[25],0.059
same,glycan array binding signal (z-score),Kdn(a2-6)Gal(b1-4)GlcNAc,0.229
same,glycan array binding signal (z-score),[26],-0.505
same,glycan array binding signal (z-score),[27],0.524
same,glycan array binding signal (z-score),MurNAc(b1-4)GlcNAc,0.506
same,glycan array binding signal (z-score),[28],-0.436
same,glycan array binding signal (z-score),[29],0.09
same,glycan array binding signal (z-score),[30],-0.189
same,glycan array binding signal (z-score),[31],-0.707
same,glycan array binding signal (z-score),[32],-0.82
same,glycan array binding signal (z-score),[33],-0.217
same,glycan array binding signal (z-score),[34],13.7
same,glycan array binding signal (z-score),Neu5Gc(a2-3)Gal(b1-4)Glc,-0.471
same,glycan array binding signal (z-score),[35],-0.58
